Assay outcomes (PubChem)
This is a sample that favours compounds with a hit; in the whole collection about 0.99% have one here.
26S disassembly – blocks ATP-dependent breakdown of the yeast 26S proteasome | anti-FLAG beads, GFP-proteasome disassembly, flow cytometry | inhibition of disassembly, % (concentration not given with the values) | 24,000 tested, 0.2% active;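 active = inhibition of disassembly above about 33%, limit read from the data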;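 also: plate controls were ATP control with full disassembly for no effect and ATP-gamma-S intact proteasomes for full effect; higher percent means more bead fluorescence retained so stronger block of disassembly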
LNCaP diff act – activators of LNCaP prostate cell differentiation; 24,000 tested, 0.56% active; side scatter shift, % at 10 µM; flow cytometry side scatter, 4 d;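 active = side scatter shift above 30%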;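 also: androgen-responsive LNCaP prostate cancer cells in charcoal-stripped serum medium; percent of cells past a gate set so DMSO wells show 10% shift; higher shift means more granular cells and more differentiation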
QS inhibitor – blocks AIP-induced quorum sensing reporter in S. aureus; S. aureus RN6390 RNAIII-GFP reporter, flow cytometry 3 h; inhibition, % at 2 µM; 24,000 tested, 0.3% active; AID 527;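 active = share of bacteria positive for the green fluorescent reporter and its mean brightness both inhibited by 50% or more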;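 also: 0% = AIP-stimulated control and 100% = unstimulated bacteria without AIP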
* = called active by the depositor; u = inconclusive; x = no result shown.

SMILES	26S disassembly	LNCaP diff act	QS inhibitor
O=C1c2ccccc2C(Nc2ccc3c(c2)OCCO3)N1Cc1ccccc1 (stereo unspecified)	-0.3	9.0	-3.3
Cc1cc2c(cc(C(=O)NCc3cccnc3)n2Cc2ccc(Cl)cc2)o1	4.6	4.0	8.4
COc1ccc(-c2coc3c(CN4CCCCC4)c(O)c(CN4CCCCC4)c(O)c3c2=O)cc1	1.0	36.0*	-1.4
Cn1c2ccccc2c2cnn(CC(=O)N3CCN(c4ncccn4)CC3)c(=O)c21	1.0	3.0	-4.3
COCCOC(=O)C1=C(C)N=C2SCCC(=O)N2C1c1cc(Br)ccc1OC (stereo unspecified)	0.1	8.0	1.8
N=c1c(C(=O)NCc2ccccc2)cc2c(=O)n3ccccc3nc2n1Cc1ccco1	11.8	11.0	7.0
CCc1ccc(NC(=O)c2cc(C)on2)cc1	1.7	4.0	-3.8
CCN(CC)CCCNC(=O)c1cc2c(-c3ccc(Cl)cc3)nn(C)c2s1	0.1	52.0*	0.8
O=C(Nc1ccccc1)N(CCCN1CCOCC1)Cc1cc2cc3c(cc2[nH]c1=O)OCCO3	-4.0	9.0	1.8
CCN(CC)CCNC(=O)c1nn(-c2ccc(C)cc2)c(=O)c2c1c1ccccc1n2C	30.1	36.0*	6.0
O=C(CCCCn1c(=O)[nH]c2ccccc2c1=O)NCCC1=CCCCC1	0.0	0.0	-11.0
Cc1nc2ccc3nc(NC(=O)c4ccc5c(c4)OCCO5)sc3c2s1	0.9	6.0	-5.1
COC(=O)c1ccc2c(=O)n(CCN3CCOCC3)c(SCC(=O)NC3CCCCC3)nc2c1	3.0	7.0	-0.2
CC(C)(C)OC(=O)N1CCC(C(=O)N2CCOCC2)CC1	-2.3	21.0	-0.4
CC(Sc1nnnn1-c1ccccc1)C(=O)Nc1ccc(Cl)cn1 (stereo unspecified)	-2.5	15.0	-2.4
COCCN1C(=O)C(=O)/C(=C(/O)c2cccc(S(=O)(=O)N(C)C)c2)C12C(=O)N(C)c1ccccc12 (stereo unspecified)	1.3	18.0	-3.2
COc1cccc(Nc2cc(C)nc3ccccc23)c1	1.3	9.0	-3.4
COc1ccc(Cc2n[nH]c(=O)c3ccccc23)cc1OC	0.0	x	-0.3
COc1cccc(N2CCN(Cc3nc(N)nc(Nc4ccccc4OC)n3)CC2)c1	-0.9	12.0	-0.3
Cc1cc(C)n(CCc2nc3c4ccccc4n(CC(=O)Nc4ccc(Cl)cc4F)c(=O)n3n2)n1	0.4	12.0	-1.1
CCOC(=O)N1CCN(C(=O)c2ccc3c(=O)n(Cc4ccccc4)c(=S)[nH]c3c2)CC1	-0.2	12.0	-1.6
O=C(NCC1CCCO1)C1CCCCN1S(=O)(=O)c1ccc(F)cc1 (stereo unspecified)	5.3	7.0	1.5
CC(=O)Oc1c(S(=O)(=O)c2ccc(C)cc2)c(C)nn1C(C)(C)C	-1.1	1.0	77.6*
COc1ccc2nc(NC(=O)CN(C)S(=O)(=O)c3cccs3)sc2c1	x	x	-1.0
COC(=O)c1cc(NC2c3ccccc3C(=O)N2CCN2CCOCC2)cc(C(=O)OC)c1 (stereo unspecified)	1.1	13.0	-1.3
SMILES	26S disassembly	LNCaP diff act	QS inhibitor
COC(=O)c1ccccc1NC(=O)C12CCC(C)(C(=O)O1)C2(C)C (stereo unspecified)	0.1	6.0	0.2
Cc1cc(N2CCN(C)CC2)nc2ccc(NC(=O)c3ccc(Br)o3)cc12	-0.8	35.0*	-11.2
Cn1nc(-c2ccc(Cl)cc2)c2cc(C(=O)N3CCOCC3)sc21	-0.7	8.0	1.0
O=c1cc(N2CCC3(CC2)OCCO3)[nH]c(=O)n1C1CCCCC1	1.8	10.0	-10.0
O=C(NCC(c1cccnc1)N1CCN(c2ccccc2F)CC1)c1cccc(Cl)c1 (stereo unspecified)	-3.1	1.0	58.9*
CCOc1ccc(NC(=O)C2CCCN(S(=O)(=O)c3c(C)n[nH]c3C)C2)cc1 (stereo unspecified)	-1.3	2.0	-3.1
CCOc1ccc(NC(=O)C2CCCN(S(=O)(=O)c3c(C)nn(C)c3C)C2)cc1 (stereo unspecified)	u	12.0	96.0*
CCn1c(=O)cc(SCC(=O)Nc2ccccc2N2CCN(C)CC2)c2ccccc21	1.2	24.0	0.9
COc1ccccc1N1CCN(CCCNC(=O)Nc2ccccc2C)CC1	0.8	3.0	-8.1
CCc1ccc(Nc2cc(=O)n(C3CCCCC3)c(=O)[nH]2)cc1	17.6	14.0	9.2
CCCN(CCC)CCNC(=O)C1CCN(Cc2nc(-c3ccc(Cl)cc3)oc2C)CC1	2.8	87.0*	-1.6
CCn1ncc(C2=NOC(C(=O)NCc3ccc(Cl)cc3)C2)c1C (stereo unspecified)	-3.7	11.0	-4.8
Cc1cc(NC(=O)C2CCCCC2)nc2c1c(=O)oc1ccccc12	10.1	9.0	-4.1
COc1cccc(OCC(=O)Nc2c(C(=O)Nc3ccc(OC)cc3OC)oc3ccccc23)c1	0.8	36.0*	1.9
COc1ccccc1OCC(=O)Nc1oc(-c2ccccc2)c(-c2ccccc2)c1C#N	x	x	1.0
O=c1cc(N2CCN(c3ccc(F)cc3)CC2)[nH]c(=O)n1C1CCCCC1	5.2	34.0*	3.6
COC(=O)c1oc2ccc(Br)cc2c1NC(=O)CN1CCN(C)CC1	-0.3	31.0*	-3.4
COc1ccc(C(=O)N2CCN(S(=O)(=O)c3cc(Cl)ccc3OC)CC2)cc1	1.8	6.0	0.1
Fc1ccc(-c2nnc3ccc(N4CCc5ccccc5C4)nn23)cc1	2.1	5.0	69.1*
CCCn1c(=S)[nH]c2cc(C(=O)N3CCN(c4ccccc4OC)CC3)ccc2c1=O	0.3	1.0	66.0*
O=C(Nc1ccc(F)cc1)N(CCCN1CCOCC1)Cc1cc2cc3c(cc2[nH]c1=O)OCO3	-5.2	10.0	9.8
Cc1onc(-c2ccccc2)c1C(=O)Nc1cccc(C#N)c1	-0.3	3.0	-9.9
COc1ccc(CN(Cc2cc3cc4c(cc3[nH]c2=O)OCO4)C(=O)NC2CCCCC2)cc1	-5.2	8.0	24.4
CCc1ccc2[nH]c(=O)c(CN(CCCN3CCOCC3)C(=O)Nc3ccc(F)cc3)cc2c1	x	x	92.9*
O=c1cc(Nc2ccc3c(c2)OCCO3)[nH]c(=O)n1C1CCCCC1	107.9*	6.0	-4.6
SMILES	26S disassembly	LNCaP diff act	QS inhibitor
CCOC(=O)c1c(C)nn(Cc2cccc(Cl)c2)c1N	5.4	14.0	-5.3
Cc1cc(C)cc(C(=O)N2CCC(C(N)=O)CC2)c1	14.3	11.0	-3.9
COc1ccc(Nc2nc(-c3sc(N)nc3C)cs2)cc1	-9.1	14.0	56.2*
Cc1cc(C)c(NC(=O)CSc2nc3c(c(=O)n2C)SC(C)C3)c(C)c1 (stereo unspecified)	0.4	8.0	-3.0
Cc1ccc2nc(NC(=O)C3CCCN(S(=O)(=O)c4cccc5nsnc45)C3)sc2c1 (stereo unspecified)	151.1*	6.0	15.7
Cc1ccc(S(=O)(=O)c2c(C)nn(C(C)(C)C)c2OC(=O)c2ccc(Br)o2)cc1	0.2	8.0	51.7*
CCn1c(=O)cc(OCC(=O)Nc2ccc(Cl)cn2)c2ccccc21	-1.1	18.0	-1.9
CC(C)N=c1cc2n(-c3ccc(Cl)cc3)c3ccccc3nc-2cc1Nc1ccc(Cl)cc1	-1.1	1.0	70.5*
CN(C)c1ccc(CNC2CC(C)(C)NC(C)(C)C2)cc1	0.3	36.0*	1.0
O=C(Cn1ccc2ccccc2c1=O)N1CCN(Cc2ccc3c(c2)OCO3)CC1	-1.9	11.0	-1.5
O=C1c2ccccc2-c2nc3ncnn3c(-c3ccccc3)c21	-2.5	40.0*	-3.8
c1ccc(-c2nc(NC3CC3)nc(-n3ccnc3)n2)cc1	0.1	7.0	5.8
